From PubChem BioAssay (NCI) come the findings set out here.

Each structure is given as a SMILES string. The panel holds about 83,000 compounds, 20% with a hit somewhere; the sample as a whole holds those more often.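 Negative percent growth values reflect cell death: -40 means 40% of the cells present at the start died, and -100 means all died.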 A number with no mark means an inactive call. Active and inactive are the calls of the source.

For the assay, the system named is NCI/ADR-RES ovarian. As to the kind of experiment: NCI-60 one-dose screen, 48 h (100 = growth as untreated, 0 = no growth, -100 = all killed). To be noted: 10 µM unless noted. The protocol:
Growth inhibition of the NCI/ADR-RES human […] tumor cell line is measured as a screen for anti-cancer activity. Cells are grown in 96 well plates and exposed to the test compound for 48 hours. Compounds are tested at a single concentration, which is 10^-5 M for most compounds. The reported endpoint is percent growth (GI% or GIPRCNT), where numbers from 0 - 100% represent growth inhibition, and numbers from -100% - 0 represent cell death. For example, a value of 40 represents 60% growth inhibition. A value of 0 means no net growth occurred over the course of the experiment. A value of -40 indicates 40% of cells at the beginning of the experiment died by the end of the experiment. A value of -100 means all cells are dead at the end of the experiment.
NCI-60 Human Tumor Cell Lines Screen was performed using the standard one-dose NCI protocol, which is described in more detail at https://dtp.cancer.gov/discovery_development/nci-60/default.htm.
Compounds with GIPRCNT values below 10 were considered active. Activity score was based on GIPRCNT using the following formula: […]
Score is 0 for GIPRCNT values of 100 or above, 50 for GIPRCNT values of 0, and 100 for GIPRCNT values of -100.
As for `NC(=S)NNC1CCCCC1`, the growth was 101%.
As for `Cn1c(I)c(C#C[Si](C)(C)C)c(=O)[nH]c1=O`, the growth was 83.3%.
Then `O=C(N/N=C1\SCC(=O)N1c1ccccc1)c1cc(-c2cc3ccccc3o2)nn1-c1ccccc1`, with 108%; and `CN(C)c1ccc(/C=N/n2c(-c3cc(F)c(Cl)cc3Cl)nn(CN3CCOCC3)c2=S)cc1`, with 97.3%; and `O=[N+]([O-])c1ccccc1NC1c2ccccc2Oc2ccccc21`, with 31.4%.
As to `COc1ccc(C2=NN(C(=O)COc3ccc(Cl)cc3)C(O)(c3cc(F)c(Cl)cc3Cl)C2)cc1OC` (stereo not given), the growth is 19.9%.
Turning to `O=C1C(SCCO)=C(SCCO)C(=O)N1c1ccc(-c2ccccc2)cc1`, the growth was 104%.
Then `Nc1ncc(-c2ccc3ncnc(Nc4cncc(Cl)c4)c3c2)cn1`, with 82.2%; and `Cc1ccc2oc(=O)cc(C3C(C#N)=C(N)Oc4c3ccc3ccccc43)c2c1` (stereo not given), with 62.9%.
Then `COc1ccc(OC)c(NCC(=O)n2nc(/C=C\c3ccc(O)c(OC)c3)cc2/C=C\c2ccc(O)c(OC)c2)c1`, with 20.4%; and `COc1cc(NC(C)CCCN2C(=O)c3ccccc3C2=O)c2nc(C)ccc2c1OC` (stereo not given), with 83.3%.
With `COc1ccc(-c2nnc(NC(=O)CN3CCN(c4cc5c(cc4F)c(=O)c(C(=O)O)cn5C4CC4)CC3)s2)cc1OC`, the growth was 103%.
Consider `COc1ccc2c(-c3ccc(F)cc3)c(C#N)c(=NC(C)=O)oc2c1`, for which the growth was 31.2%.
As for `COc1ccc(-c2nn(-c3ccc(NC(=O)Nc4ccc(Cl)c(C(F)(F)F)c4)cc3)cc2-c2ccncc2)cc1Cl`, the growth is 9.1% (active).
As for `COc1cc(NC(C)CCCN2C(=O)c3ccccc3C2=O)c2ncccc2c1OC` (stereo not given), the growth was 90.6%.
Consider `C[C@H]1C=C(C[C@@H](O)CC#CC#CCCCCC[C@@H](O)[C@H]2CCC(=O)O2)C(=O)O1`, for which the growth was 95.5%.
Take `c1nc(SC2=NCCN2)c2[nH]cnc2n1`: the growth is 22.5%.
Turning to `OC[C@@H](O)C(O[C@@H]1O[C@H](CO)[C@H](O)[C@H](O)[C@H]1O)[C@H](O)[C@@H](O)CO` (stereo not given in full), the growth is 95.4%.
For the molecule `Oc1ccccc1/C=N/c1ccccn1`, the growth is -97.1% (active).
As for `C=C1C(=O)O[C@H]2[C@H]1CC/C(COC(=O)c1cccc3ccccc13)=C\CC[C@@]1(C)O[C@@H]21`, the growth is -28.4% (active).
Then `CCOc1ccc(NC2=C(Cl)C(=O)c3ccccc3C2=O)cc1`, with 98.5%; and `CS(=O)(=O)Nc1cccc(-c2ccc3ncnc(Nc4cncc(Cl)c4)c3c2)c1`, with 79.7%.
For `S=C=NP1(N=C=S)=NP(N=C=S)(N=C=S)=NP(N=C=S)(N=C=S)=NP(N=C=S)(N=C=S)=N1` (stereo not given), the growth is 107%.
As for `COc1ccc(OCC(O)CN2CCN(c3ccc(Cl)cc3)CC2)cc1` (stereo not given), the growth is 185%.
Turning to `Nc1nccc2c1ccn2-c1ccc(NC(=O)Nc2cccc(C(F)(F)F)c2)cc1`, the growth was 89.3%.
As to `COc1ccc(Cl)cc1NC(=O)c1cc2c([nH]1)-c1nc(NC(=O)C(C)C)sc1CC2`, the growth is 93.9%.
In the case of `O=c1c(-c2ccc3c(c2)OCO3)coc2c(CO)c(O)ccc12`, the growth is 52%.
Regarding `CC(=O)N1N=C2N(Cc3ccccc3)C(=O)c3c(sc4c3CCCC4)N2C1c1cn(-c2ccccc2)nc1-c1ccc(Cl)cc1` (stereo not given), the growth is 100%.
Then `C/C(=N\N=C1/SCC(=O)N1c1ccccc1)c1ccco1`, with 104%.
Then `Nc1nc(Cl)cc(NCCCCNc2cc(Cl)nc(N)n2)n1`, with 107%; and `CC(Cl)(CCl)CS(=O)(=O)c1ccc(Cl)cc1` (stereo not given), with 110%.
For the molecule `Cc1c(F)cccc1NC(=O)c1sc2nc3c(cc2c1N)CCCCC3`, the growth was 43.9%.
On to `O=C(NCCNc1nccc(-c2c(-c3cccc(O)c3)nc3sccn23)n1)Nc1cc(C(F)(F)F)cc(C(F)(F)F)c1`, for which the growth was 87.8%.
For `Clc1ccc2c(NCCNc3nc(Cl)nc4ccccc34)ccnc2c1`, the growth was 38.5%.
Then `CCCc1nn2c(CCC(=O)c3nc4ccc([N+](=O)[O-])cc4[nH]3)nnc2s1`, with 104%.
On to `COc1cccc(-c2nc3sccn3c2-c2ccnc(NCCNC(=O)c3ccccc3)n2)c1`, for which the growth is 70.5%.
As for `COc1ccc(C[C@H](N)C(=O)N[C@@H]2[C@@H](CO)OC(n3cnc4c(N(C)C)ncnc43)[C@@H]2O)cc1` (stereo not given in full), the growth is 93.4%.
For the molecule `COc1cc(Br)c(-c2nc(-c3ccccc3)c(-c3ccccc3)n2Cc2ccccc2)cc1OC`, the growth was 48.9%.
Take `NC(CCCC(N)C(=O)c1ccccc1)C(=O)O` (stereo not given): the growth was 103%.
As to `O=C(NCCNc1nccc(-c2c(-c3cccc(O)c3)nc3sccn23)n1)c1ccc(N2CCOCC2)c(C(F)(F)F)c1`, the growth was 95.4%.
